This is an account of results in PubChem BioAssay AID504651 (National Center for Advancing Translational Sciences (NCATS), 2011).

The structures appear in SMILES notation. In all, about 360,000 compounds went through this assay and about 130 (0.036%) were called active. Rule as the data show it: active = potentiation above about 30%; inactive = the rest. What follows is part of a selection rich in actives, with near analogues and random picks from the rest.

Chain of D(1A) dopamine receptor (Homo sapiens) (P21728 whole entry, looked up): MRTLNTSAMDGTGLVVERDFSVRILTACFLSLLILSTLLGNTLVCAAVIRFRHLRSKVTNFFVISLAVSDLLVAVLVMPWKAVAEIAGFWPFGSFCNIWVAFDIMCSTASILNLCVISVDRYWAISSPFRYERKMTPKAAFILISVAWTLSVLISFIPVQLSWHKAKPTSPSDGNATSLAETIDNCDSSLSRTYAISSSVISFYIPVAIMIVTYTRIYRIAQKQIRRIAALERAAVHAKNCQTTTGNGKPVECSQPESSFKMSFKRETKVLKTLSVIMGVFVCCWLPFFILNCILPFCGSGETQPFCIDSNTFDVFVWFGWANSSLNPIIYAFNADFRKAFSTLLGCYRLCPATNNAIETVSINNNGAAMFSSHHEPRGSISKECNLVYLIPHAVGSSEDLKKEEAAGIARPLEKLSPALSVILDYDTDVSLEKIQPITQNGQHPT

This assay addresses D(1A) dopamine receptor (Homo sapiens) (UniProt P21728). The assay is described as follows: Potentiators of Human D1 Dopamine Receptor: qHTS. Also: 0% is about no effect. As to conditions: HEK293 TREx D1 cells, calcium flux, dopamine EC20 potentiation; at 10 µM; active compounds read high.
`O=S(=O)(c1ccc2nc(NCc3ccccc3Cl)ccc2c1)N1CCCCC1`: the potentiation is -5.55% (inactive).
Regarding `COc1ccccc1CNCc1ccc(C(=O)O)s1`, the potentiation was -0.25% (inactive).
With `CCc1ccccc1NC(=O)c1ccc2nc(CCc3ccccc3)oc2c1`, the potentiation is 1% (inactive).
Consider `COc1ccc(-c2nc(Cn3c(=O)cc(C)c4c(C)nn(-c5ccccc5)c43)c(C)o2)c(OC)c1`, for which the potentiation is -4.4% (inactive).
Take `COc1ccc(N2C(=O)CS(=O)(=O)C23C(=O)N(Cc2ccc(C)cc2)c2ccccc23)cc1Cl` (stereo not drawn): the potentiation was -6.6% (inactive).
For the molecule `CC(C)S(=O)(=O)c1oc(-c2ccc(F)cc2)nc1S(=O)(=O)c1ccc(F)cc1`, the potentiation was 3.35% (inactive).
As to `CN1C(=O)/C(=C\c2ccc(-c3ccccc3)o2)SC1=S`, the potentiation was 39.7% (active).
As for `COc1ccc(CCNS(=O)(=O)c2cc(-c3cc(C)no3)ccc2C)cc1OC`, the potentiation was -4.9% (inactive).
The figure for `COc1ccccc1N1CCN(CCCNC(=O)c2cnn(-c3ccccc3Cl)c2C2CCN(C(=O)OC(C)(C)C)CC2)CC1` is -8.55% (inactive); for `Cc1ccc2ccc3c(c2n1)NS(=O)(=O)c1ccccc1-3` it is 1.45% (inactive).
For the molecule `Cc1c(C(=O)N2CCCC2)oc2c1-c1nn(CC(=O)NCc3ccc(OC(C)C)cc3)cc1CC2`, the potentiation was -0.75% (inactive).
Turning to `O=[S+]([O-])(c1ccc(OC(F)(F)F)cc1)N1CCN([S+](=O)([O-])c2ccc3c(c2)OCCO3)CC1`, the potentiation is 5.85% (inactive).
The figure for `COc1cccc(NC(=O)N(Cc2cn(C)c3ccccc23)C2CCCCCC2)c1` is 1.8% (inactive); for `Cc1onc(-c2ccc(F)cc2F)c1C(=O)Nc1cccc(C(F)(F)F)c1` it is 0.65% (inactive).
As for `Cc1ccc(O)c(NC(=O)CCS(=O)(=O)c2nc(-c3ccc4c(c3)OCO4)cc(C(F)(F)F)n2)c1`, the potentiation is -1.35% (inactive).
With `CCc1cc2c(cc3c(=O)n(CC(=O)N4CCN(c5cc(Cl)ccc5C)CC4)ncn32)s1`, the potentiation is -2.7% (inactive).
As for `Nn1c(SCC(=O)NC(=O)NC2CCCC2)nnc1-c1ccccc1F`, the potentiation was -9.3% (inactive).
Regarding `COc1ccc2[nH]c3c(c2c1)CCN(C(=O)CCC1CCCC1)C3c1ccc(F)cc1` (stereo not drawn), the potentiation is -2.5% (inactive).
`Cc1ccc(C2CCN(C(=O)c3cnn(-c4ccccc4Cl)c3C3CCN(C(=O)OC(C)(C)C)CC3)C2)cc1` (stereo not drawn): the potentiation is 2% (inactive).
For the molecule `Cc1ccc(-c2cc(C(=O)Oc3ccccc3Cl)no2)cc1C`, the potentiation was 0.6% (inactive).
As for `Cc1ccc(C)c(CNC(=O)c2cc3ccccn3n2)c1`, the potentiation is -6.6% (inactive).
Take `COc1ccc(N2CCN(C(=O)[C@@H](NC(=O)c3cc(OC)cc(OC)c3)C(C)C)CC2)cc1`: the potentiation was -4.25% (inactive).
As for `COCCNC(=O)c1ccc2c(c1)N=C(C)c1cc(C)ccc1S2`, the figure is 0.1% (inactive).
As for `O=c1c(NCc2cccs2)nccn1-c1ccccc1`, the potentiation was 0.1% (inactive).
Take `COc1ccc(C2C3=C(CCCC3=O)N(CC(=O)O)C3=C2C(=O)CCC3)cc1`: the potentiation is 1% (inactive).
For `O=C(CC1N=C2c3ccccc3N=C(SCc3ccc(F)cc3)N2C1=O)NCc1cccs1` (stereo not drawn), the potentiation is -0.25% (inactive).
The figure for `CCOc1ccccc1NC(=O)Cn1c(=O)n(-c2cccc(C)c2)c(=O)c2c1c1cc(OC)ccc1n2C` is 3.65% (inactive); for `COc1ccc(S(=O)(=O)Nc2cccc3cccnc23)c(N)c1` it is -3.75% (inactive); for `COc1cc(-c2cc3n(C)c(C)c(CCC(=O)Nc4ccc(F)cc4)c(=O)n3n2)cc(OC)c1OC` it is 0.6% (inactive).
The figure for `CCOc1cccc(CNC(=O)c2ccc(N3CCCC3)c(NC(=O)Nc3ccccc3CC)c2)c1` is -0.4% (inactive); for `CC(C)c1ccc(NC(=O)Cn2nnc(C(=O)NCCc3ccccc3)c2N)cc1` it is -1.7% (inactive); for `COc1cccc(C(=O)NC2CCN(C#N)CC2)c1` it is -6.95% (inactive).
Regarding `O=S(=O)(c1ccccc1)c1nc(-c2ccc(Cl)cc2Cl)oc1N1CCCCC1`, the potentiation is -2.95% (inactive).
The figure for `CC(=O)Nc1cccc(NC(=O)CSc2cn(CC(=O)N3CCCC3)c3ccccc23)c1` is -2.85% (inactive); for `CCCC(=O)Nc1cc(C(=O)NCc2ccc(OC)cc2)ccc1S(=O)(=O)c1ccc(Cl)cc1` it is -6.15% (inactive).
Regarding `CCOc1ccccc1NC(=O)COc1ccc(S(=O)(=O)N2CCCC2)cc1`, the potentiation was -4.6% (inactive).
On to `CC(C)NC(=O)NC(=O)CSc1nnc(-c2ccccc2F)n1N`, for which the potentiation is 35% (active).
As for `O=C(CCSCc1ccccc1F)N1CCN(c2ccc(Cl)cc2)CC1`, the figure is -0.6% (inactive); as for `CC(NC(=O)c1cc(Sc2ccc(F)cc2F)nc2ccccc12)c1ccccc1` (stereo not drawn), -2.8% (inactive); as for `COc1ccc([N+](=O)[O-])cc1C1NN=C(c2cccc3ccccc23)S1` (stereo not drawn), 0.861% (inactive).
`COc1ccc(OCCCn2c(C3CC(=O)N(c4ccc(F)cc4)C3)nc3ccccc32)cc1` (stereo not drawn): the potentiation is -2% (inactive).
With `Cc1c(-c2nc(-c3ccc4c(c3)OCO4)no2)nnn1-c1ccc(Br)cc1F`, the potentiation is -2.8% (inactive).
The figure for `O=C(NCCc1ccccc1)c1ccc2c(c1)N(Cc1ccc(F)cc1)C(=O)c1ccccc1S2(=O)=O` is 2.25% (inactive); for `COc1ccc(Cl)cc1NC(=O)CCn1c(=O)c2cccn2c2ccccc21` it is -4.3% (inactive); for `COc1cc2c(cc1OC)C(c1cccc([N+](=O)[O-])c1)=NCC2` it is -1.3% (inactive).
As for `CCc1nn(CC(=O)NCC(C)c2ccccc2)c(=O)c2cc3occc3n12` (stereo not drawn), the potentiation is -5.55% (inactive).
Regarding `COc1ccc(OC)c(NC(=O)CSc2nc3ccccc3nc2N2CCCCC2)c1`, the potentiation is -3.85% (inactive).
The figure for `CC(C)CCN(C(=O)Nc1ccc(Cl)c(Cl)c1)C(C)c1cccs1` (stereo not drawn) is -1.95% (inactive).
Regarding `Cc1oc2ncnc(N3CCOCC3)c2c1C(=O)NCCc1ccccc1`, the potentiation was 2.6% (inactive).
As for `CCOC(=O)Cn1c(=O)n(-c2ccccc2OC)c2nc(-c3cccc(F)c3)nc(C(N)=O)c21`, the figure is -1.3% (inactive).
Regarding `COc1ccc(C2=NC(c3ccncc3)=Nc3ccc(Br)cc3N2)cc1`, the potentiation is 3.45% (inactive).
Turning to `Oc1ccc(Cl)cc1C1C=C(c2ccc3c(c2)OCO3)NC(c2c(F)cccc2Cl)N1` (stereo not drawn), the potentiation is -3.2% (inactive).
With `CCCCN(CC)CCCNC(=O)Cn1ncc2c([nH]c3ccc(C)cc32)c1=O`, the potentiation is 1.4% (inactive).
